Molecules are shown by their SMILES. Results filed as inconclusive are left out. Values without a mark were called inactive. The source made the active and inactive calls. The call rests on the fitted dose curve; in most records, active means well fitted activation curve with a large enough effect; inconclusive means small, poorly fitted or top-dose-only effect; inactive means no such curve, though single readings can be large or run the other way. Starred links: 1 amine or outer side, 2 acyl side, 3 side chain; linkers in the order of their positions; H or OH if unused. Positions of bridges follow the written chain, without caps; N, C: chain ends. Non-standard residues stand in square brackets, D forms with d. Residues, ends and D or L forms follow the SMILES beside them. ξ: configuration not given here. *: point of attachment. X11 = NC1=NCCC(C(N[*:1])C(=O)[*:2])N1; ΔAla(3-NHCONH2) = NC(=O)NC=C(N)C(=O)O; ξβ3hOrn = NCCCC(N)CC(=O)*; Dap = NC[CH](N)C(=O)O
Potency means the concentration at half of the fitted maximal effect.

Sequence of Cellular tumor antigen p53 (Homo sapiens) (P04637 whole entry, looked up): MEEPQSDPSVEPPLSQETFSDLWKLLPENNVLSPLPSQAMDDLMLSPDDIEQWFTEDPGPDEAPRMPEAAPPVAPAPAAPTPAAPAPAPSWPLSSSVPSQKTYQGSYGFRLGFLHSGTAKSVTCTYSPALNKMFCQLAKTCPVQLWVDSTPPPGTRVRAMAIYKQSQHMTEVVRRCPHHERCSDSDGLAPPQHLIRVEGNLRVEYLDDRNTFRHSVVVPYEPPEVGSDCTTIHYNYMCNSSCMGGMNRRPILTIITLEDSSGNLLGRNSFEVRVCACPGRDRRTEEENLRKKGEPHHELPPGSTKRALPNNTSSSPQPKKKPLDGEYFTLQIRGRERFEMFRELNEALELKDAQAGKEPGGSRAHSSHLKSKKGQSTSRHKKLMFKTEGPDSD

The experiment has as its target Cellular tumor antigen p53 (Homo sapiens) (UniProt P04637). The experiment in a line: Primary qHTS for small molecule compounds that upregulate eGFP-tagged delta133p53alpha (in N-terminal) cells. (AID 2060322). Further: nearly all actives have a fitted effect of over 75% in size.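 On activation: series mostly up to about 56 µM; 0% = DMSO vehicle and 100% = reference activator.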 Conditions: NCI-H358 eGFP-delta133p53alpha fluorescence, 24 h; activation: hits give high values. The procedure, abridged: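 NCI-H358 cells pre-induced 24 h with 10 ng/ml doxycycline to express N-terminal eGFP-delta133p53alpha, then dosed 24 h at 37C without doxycycline; fixed, Hoechst-stained, GFP intensity by laser scanning cytometry, normalized to DMSO (0%) and 57.5 uM 5-azacytidine (100%).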
A general note: Quantitative high-throughput screening tests each substance at several concentrations.
For `CCNC(=O)/C=C/c1cccc(Br)c1`, the activation is -10.9%.

Consider `CCC[C@H](N[C@@H](C)C(=O)N1[C@H](C(=O)O)C[C@@H]2CCCC[C@@H]21)C(=O)OCC`, for which the activation is -15.3%.

As to `CC(C)CCCC(C)CCCC(C)CCCCC(C)CCCC(C)CCCC(C)C` (stereo not given), the activation was 14.1%.

With `CCS(=O)(=O)CCn1c([N+](=O)[O-])cnc1C`, the Potency was 17.4 µM (active).

In the case of `CC12CCC(CC1)C(C)(C)O2`, the activation was -0.565%.

`CCOC(=O)C(=O)CCc1ccccc1`: the activation is 10%.

Turning to `COc1ccc(C(=O)N2CCN(CC(=O)N3CCOCC3)CC2)cc1`, the activation was 3.95%.

On to `COc1ccc(-c2cc(=S)ss2)cc1`, for which the activation is -4.18%.

Turning to `O=C(Cn1ccnc1[N+](=O)[O-])NCc1ccccc1`, the activation was -10.9%.

Regarding `Cc1ccc2nc(NC(=O)CSc3nc4c(c(=O)n3C)SC(C)C4)sc2c1` (stereo not given), the activation is 21.2%.

On to `CC1(C)O[C@@H]2C[C@H]3[C@@H]4CCC5=CC(=O)C=C[C@]5(C)[C@@H]4[C@@H](O)C[C@]3(C)[C@]2(C(=O)CO)O1`, for which the activation is 10.4%.

Take `CN1[C@H]2CC(OC(=O)[C@@H](CO)c3ccccc3)C[C@H]1[C@H]1O[C@H]12` (stereo not given in full): the activation is 6.53%.

As to `O=C1O[C@H](CO)[C@@H](O)[C@H](O)[C@H]1O`, the activation is 6.69%.

`O=C1C(c2[nH]c3ccccc3c2O)=Nc2ccccc21`: the activation was -0.565%.

On to `CC(C(=O)O)c1cccc(Oc2ccccc2)c1` (stereo not given), for which the activation is 32.2%.

For `OCC(O)C(O)C(O)CO` (stereo not given), the activation is 28.5%.

Turning to `CCCCCCCCCCCCCCCCCCN(C)C`, the activation was -22.6%.

On to `NC1(C(=O)O)CCc2cc(C(=O)O)ccc21` (stereo not given), for which the activation is 7.39%.

As to `Oc1cccc(-c2c3nc(c(-c4cccc(O)c4)c4ccc([nH]4)c(-c4cccc(O)c4)c4nc(c(-c5cccc(O)c5)c5ccc2[nH]5)CC4)C=C3)c1`, the activation is 25.9%.

`NC[C@H]1O[C@H](O[C@H]2[C@H](O[C@@H]3O[C@H](CO)[C@@H](O)[C@H]3O)C(O)[C@H](N)C[C@@H]2N)[C@H](N)[C@@H](O)[C@@H]1O` (stereo not given in full): the activation is 0%.

As for `CCOC(=O)C(O)c1ccccc1` (stereo not given), the activation was -24.3%.

For `CC(=CC(=O)Nc1ccccc1C(=O)O)c1ccc2ccccc2c1`, the activation is -15.6%.

For `CCOc1ccc(Cc2nccc3cc(OCC)c(OCC)cc23)cc1OCC`, the activation is -22.6%.

Turning to `CC(O)Cn1cnc2c1c(=O)n(C)c(=O)n2C` (stereo not given), the activation is 26.6%.

Consider `O=c1ccc2ccccc2o1`, for which the activation was 9.21%.

On to `NC(=O)NN=Cc1ccc([N+](=O)[O-])o1`, for which the activation was 13.5%.

For the compound `CC(NC(=O)c1ccccc1N=Cc1c(O)ccc2ccccc12)c1ccccc1` (stereo not given), the Potency is 43.2 µM (active).

As for `CCCC(=O)OC[C@@H](OC(=O)CCC)[C@@H](OC(=O)CCC)[C@H](Cn1c2nc(=O)[nH]c(=O)c-2nc2cc(C)c(C)cc21)OC(=O)CCC`, the activation is -33.3%.

With `Nc1ccn([C@@H]2O[C@H](CO)[C@H](O)C2(F)F)c(=O)n1`, the activation is 10.5%.

With `O=C(NC1CCN(CCc2c[nH]c3ccccc23)CC1)c1ccccc1`, the activation was 2.51%.

For the compound `C/C=C1/[C@H](O[C@@H]2O[C@H](CO)[C@@H](O)[C@H](O)[C@H]2O)OC=C(C(=O)OC)[C@H]1CC(=O)O[C@@H]1O[C@H](CO)[C@@H](O)[C@H](O)[C@H]1O`, the activation is -32.8%.

For the compound `CC(C)=CCOc1ccc(/C=C/C(=O)c2ccc(OCC=C(C)C)cc2OCC(=O)O)cc1`, the activation is -1.67%.

Turning to `NCCCC(N)CC(=O)NCC1NC(=O)C(CO)NC(=O)C(N)CNC(=O)C(C2CCN=C(N)N2)NC(=O)C(=CNC(N)=O)NC1=O` (stereo not drawn) (H-[Dap]S[Dap](ξβ3hOrn)[ΔAla(3-NHCONH2)][X11]; lactam 1-C; configuration not given here), the activation is -4.18%.

On to `CC(=O)C1=C(O)C=C2Oc3c(C(C)=O)c(O)c(C)c(O)c3C2(C)C1=O` (stereo not given), for which the activation was 47.4%.

In the case of `CCOc1ccccc1OCC1CNCCO1` (stereo not given), the activation was -17.6%.

As to `Cc1cc2c(OCC(CNC(C)(C)C)OC(=O)c3ccccc3)cccc2[nH]1` (stereo not given), the activation is 9.6%.

`COc1cc2c(cc1OC)C(=O)CC2`: the activation is -2.82%.

`CCOC(=O)NNc1nncc2ccccc12`: the activation was 20.1%.

Turning to `CC(=O)NCc1c(I)c(NC(C)=O)c(I)c(C(=O)O)c1I`, the activation is 16.4%.

In the case of `CCN(CC)C(=O)N1CCN(C)CC1`, the activation is -2.51%.

Source of the values: PubChem BioAssay (NCATS).
